ALDH1A1 block: qHTS Assay for Inhibitors of Aldehyde Dehydrogenase 1 (ALDH1A1); Aldehyde dehydrogenase 1A1 (Homo sapiens), P00352; Purified ALDH1A1, NADH fluorescence, propionaldehyde substrate; Potency, µM (series often up to 75.3 µM), actives largely listed as inhibitors; hit rate 7.3% among 220,000; AID 1030, 2008
HPGD block: qHTS Assay for Inhibitors of HPGD (15-Hydroxyprostaglandin Dehydrogenase); Potency, µM, actives largely listed as inhibitors; purified HPGD, NADH fluorescence kinetic, PGE2 substrate; hit rate 4.3% among 150,000; 15-hydroxyprostaglandin dehydrogenase [NAD(+)] (Homo sapiens), P15428
Target sequence (P15428 whole entry, looked up): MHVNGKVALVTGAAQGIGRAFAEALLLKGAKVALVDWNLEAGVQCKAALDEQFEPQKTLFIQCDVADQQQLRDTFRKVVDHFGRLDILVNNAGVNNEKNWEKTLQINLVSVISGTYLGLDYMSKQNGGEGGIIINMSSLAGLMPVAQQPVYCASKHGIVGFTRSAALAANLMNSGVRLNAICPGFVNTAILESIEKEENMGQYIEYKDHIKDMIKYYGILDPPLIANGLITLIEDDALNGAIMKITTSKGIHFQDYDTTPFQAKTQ
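20 nM HPGD preincubated 15 min at room temperature with compound in 50 mM Tris-HCl pH 8, 0.01% Tween 20. Started with 1 mM NAD+ and 30 uM prostaglandin E2; NADH fluorescence (360/450 nm) read 5 times over 30-s intervals, last minus first.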
PNC assembly inh: High Content Assay for Compounds that inhibit the Assembly of the Perinucleolar Compartment; PC3M PTB-GFP, PNC prevalence imaging, 16 h; hits give low values; activity change (PNC), negative = inhibition, % at 10 µM; hit rate 3.1% among 140,000;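 active means readout at or below -70, meaning at least 70% loss of cells showing the perinucleolar compartment, a nuclear body marking cancer cells; inconclusive means readout between -30 and a set limit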
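Compounds are pinned in duplicate onto adhered PC3M cells stably expressing GFP-tagged PTB and incubated 16 h at 37 C. Cells are then fixed, nuclei stained with Hoechst, and PNC-positive cells counted.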
12-hLO inh: qHTS Assay for Inhibitors of 12-hLO (12-human lipoxygenase); Polyunsaturated fatty acid lipoxygenase ALOX12 (Homo sapiens), P18054; purified 12-hLO, xylenol orange hydroperoxide absorbance; Potency, µM (series often up to 57.1 µM), hits mostly inhibitors; hit rate 0.12% among 150,000; active means well fitted inhibition curve with a large enough effect; inconclusive means small, poorly fitted or top-dose-only effect; further: nearly all actives have a fitted effect of over 55% in size
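Hydroperoxide formation by human 12-lipoxygenase from 40 uM arachidonic acid was followed colorimetrically via ferric-xylenol orange complex, using the 573/405 nm absorbance ratio. Enzyme concentration was 150 nM, with 30 min reaction at room temperature.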
Lamin A splicing: qHTS Assay for Modulators of Lamin A Splicing; HeLa LMNA splicing GFP/RFP minigene ratio, 48 h; Potency, µM (highest dose often 46.1 µM), usual class: inhibitors; hit rate 0.01% among 200,000; active means well fitted inhibition curve with a large enough effect in the signal ratio, with a control signal flat, not every such curve was filed as active; inconclusive means small, poorly fitted or top-dose-only effect, or effect the other way, or a change in a side signal; the % refers to the signal ratio
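S3 HeLa cells stably expressing lamin A-EGFP splicing minigene plus DsRed2, 600 cells/well, 48 h compound exposure at 37C. Laser-scanning cytometry; analysed as GFP (500-530 nm)/RFP (575-640 nm) total intensity ratio; 0.5% DMSO vehicle.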
Hits are given with their value; 0 = inactive; ? = inconclusive; - = not tested or not shown; ! = not active in a repeat; [ ] = dose if it differs, or a comment. Shown are actives, neighbours in structure and some others; about 10% of the full set was active somewhere. Unless noted, the call rests on the fitted dose curve; in most records, active means well fitted inhibition curve with a large enough effect (not every such curve was filed as active); inconclusive means small, poorly fitted or top-dose-only effect, or another doubt; inactive means no such curve, though single readings can be large or run the other way.

SMILES	ALDH1A1 block	HPGD block	PNC assembly inh	12-hLO inh	Lamin A splicing
COc1cccc(Nc2ncc3ncc(=O)n(CCc4ccccc4)c3n2)c1	0	-	-	-	?
Oc1ccccc1OCc1nc2ccccc2s1	0	13µM	0	0	0
COc1ccc(CCN2CC34C=CC(O3)C(C(=O)NCc3ccccc3)C4C2=O)cc1OC (configuration not stated)	0	10µM	0	0	0
Cc1ccc(NC(=O)Cn2ccn(-c3ccc(F)c(F)c3)c(=O)c2=O)cc1C	-	-	-	-	0
CCC(=O)N1CCN(c2ccc(NC(=S)NC(=O)c3ccc(OC)c([N+](=O)[O-])c3)cc2)CC1	11µM	-	-	-	0
CCC(c1nnnn1Cc1ccco1)N1CCC(C(N)=O)CC1 (configuration not stated)	?	0	0	0	0
CCN(CC)S(=O)(=O)c1ccc(NC(=O)COC(=O)CNS(=O)(=O)/C=C/c2ccccc2)cc1	1µM	0	0	0	?
CCOc1ccc(C2c3c(oc4ccc(C)cc4c3=O)C(=O)N2CCCN2CCOCC2)cc1 (configuration not stated)	-	-	-	-	0
Cc1nc(CSc2nsc(C)c2C#N)cs1	0	-	-	-	?
Cc1ccc(C(=O)NC(=C(Cl)Cl)S(=O)(=O)c2ccc(C)cc2)cc1	?	0	?	0	?
O=C(Nc1cccnc1)c1ccc(COc2ccccc2Cl)o1	0	14.1µM	0	0	0
Cc1n[nH]c(=S)n1/N=C/c1ccccc1OCc1ccc(Cl)cc1	0	10µM	?	0	0
CCc1ccc(-n2nc(C)c3c(C)cc(=O)n(CC(=O)Nc4ccccc4C(=O)OC)c32)cc1	-	-	-	-	0
CCOC(=O)c1ccc(CNC(=O)c2cc(C(C)(C)C)oc2C)o1	25µM	0	0	0	?
Cc1cccc(NC(=O)CN2C(=O)CCc3ccccc32)c1C	-	-	-	-	0
COc1cc(C#CC#CCN2CCCCC2)ccc1O	1.6µM	14µM	?	0	0
O=c1[nH]c2cc3c(cc2cc1CN(CCCO)Cc1nnnn1Cc1ccc(F)cc1)OCO3	?	?	0	0	0
CCOC(=O)CSc1nc(C)cc(C)c1C(N)=O	0	-	-	-	-
O=C(c1ccc(NC(=S)NCc2ccco2)cc1)N1CCCCC1	22µM	-	-	-	-
CCCCNC(=O)Cn1cnc2sc(C(=O)OCC)c(C)c2c1=O	0	0	0	0	0
CCN(CC)S(=O)(=O)c1ccc2c(c1)N(CC(=O)N1CCN(c3cccc(Cl)c3)CC1)C(=O)CO2	-	-	-	-	0
CCOC(=O)CCN1C(=O)[C@H]2[C@H]3[C@H](O)[C@H](O)C/C(=N/OCc4ccccc4)[C@H]3CC[C@@H]2C1=O	0[13.5 µM]	-	-	-	-
CC(C)Oc1cccc(C(=O)NC(=S)Nc2cccc(NC(=O)c3ccccc3Cl)c2)c1	11µM	0	0	?	?
COC(=O)c1ccccc1S(=O)(=O)N1CCc2nc(COc3ccccc3)c3c(c2C1)CO[C@@H](C)C3	0[13.5 µM]	0	-	0[11.4 µM]	0[9.22 µM]
CCCNC(=S)Nc1ccc(S(N)(=O)=O)cc1	0	-	-	-	-
SMILES	ALDH1A1 block	HPGD block	PNC assembly inh	12-hLO inh	Lamin A splicing
CCc1ccc(OCC(=O)NCc2ccco2)c(Br)c1	?	35µM	0	0	0
COc1ccc(C(c2c(O)nc(SC)n(C)c2=O)c2c(O)nc(SC)n(C)c2=O)cc1O	14.1µM	0	?	0	0
C=C/C(C)=C/[C@]1(C)SC(=O)C(C)=C1O	-	-	-	0	-
COc1ccc(-n2c(Cc3cccn3C)nnc2SCC(=O)Nc2cccc(Cl)c2)cc1	?	0	0	0	0
S=c1[nH]c2cc(Cl)ccc2s1	2.8µM	28µM	0	0	0
Cn1c(-c2c(N)n(C3CCCC3)c3nc4ccccc4nc23)nc2ccccc21	0	0	-94	0	?
Cc1nn(-c2ccccc2)c(N2CCCC2)c1/C=N/NC(=O)c1cc2ccccc2cc1O	0	?	0	0	?
CCC(Sc1ccc2nnc(-c3ccc(OC)c(OC)c3)n2n1)C(=O)O (configuration not stated)	?	14.1µM	0	0	0
COc1ccc(C(=O)N2CCC3(CCCN(Cc4ccncc4)C3)CC2)cc1	0	0	-	0	-
O=C(NNC1=C(C(=O)C(F)(F)F)CCC1)c1cccc(O)c1	0	0	0	0	?
Cc1nn(Cc2ccccc2)c2c1C(c1ccncc1)C(C#N)=C(N)O2 (configuration not stated)	?	0	?	0	0
CCOC(=O)NC(NC(=S)Nc1ccc(OCC)cc1)C(Cl)(Cl)Cl (configuration not stated)	0	0	0	0	?
COc1cc(/C=C2/C(=O)NN(c3cccc(C)c3)C2=O)ccc1OC(=O)c1ccco1	3.16µM	2µM	0	?	?
Cc1cc(C(=O)N2CCN(S(C)(=O)=O)CC2)sc1-c1ccccc1	0	0	0	0	0
Cc1cn2c(=O)cc(COC(=O)c3cccc(NC(=O)C(C)Oc4ccccc4)c3)nc2s1 (configuration not stated)	-	-	-	-	0
C=CCNC(=O)c1ccc(C)cc1Cl	0	4µM	0	0	0
CC(C)(C)c1ccc(S(=O)(=O)/C=C\C#N)cc1	0.056µM	2.8µM	-	0	-
Cc1ccc(C(=O)N/N=C\c2ccccc2[N+](=O)[O-])cn1	0	-	-	-	-
OC/C=C/c1ccccc1	-	-	-	-	0
COc1ccccc1-n1cnc2cc(C(=O)NCc3ccco3)ccc21	?	13µM	0	0	0
C=C1C(=O)OC2CC1C(OC(C)=O)CC(C)=CCCC(C)=CCC[C@@]2(C)O (some centres not stated)	?	0	-	0	-
CCC(=O)N(CC)C1=C(O)c2ccccc2C(=O)C1=O	22µM	13µM	?	0	0
COc1ccc(NC(=O)/C(=C\c2cc(OC)c(OC)cc2[N+](=O)[O-])NC(=O)c2ccccc2)cc1	0	32µM	0	0	0
COc1ccccc1-c1nn2c(-c3ccc(C(C)(C)C)cc3)nnc2s1	?	0	0	0	0
COC(=O)C/C=C/C(C)C(OC)c1ccccc1Br (configuration not stated)	0[13.5 µM]	-	-	-	-
SMILES	ALDH1A1 block	HPGD block	PNC assembly inh	12-hLO inh	Lamin A splicing
Brc1ccc2[nH]c3nc(SCCN4CCOCC4)nnc3c2c1	?	-	-	-	0
COC(=O)c1cc(=O)[nH]c(SCc2cccc(C)c2)n1	0	0	0	0	0
COc1ccc(CCNC(=O)/C=C/C(=O)O)cc1OC	25µM	-	-	-	0
Cn1c(=O)c(-c2ccc(F)cc2)nc2cnc(Nc3ccccc3)nc21	0	-	-	-	0
Cc1ccc2nc(SCC(=O)c3ccc4c(c3)OCO4)[nH]c2c1	?	0	0	0	0
CCCCn1c(O)c(N=NC(=O)c2ccncc2)c2cc(Br)ccc21	7.94µM	0	?	0	0
Cc1ccc(C)c(N(CC(=O)NC2CCCC2)C(=O)c2cc3cc4cccc(C)c4nc3s2)c1	0	0	0	0	0
COc1ccc(NC(=S)NC2CCN(Cc3ccccc3)CC2)cc1OC	0	-	-	-	0
